Source: PubChem BioAssay (Tox21)
Results filed as inconclusive are left out. Entries that show only a call come without a potency. Active and inactive are the calls of the source. The call rests on the fitted dose curve.

assay: p53 small molecule agonists, cell-based qHTS assay: qHTS cell viability counter screen (AID 1963581); conditions: p53RE-bla HCT-116 viability, ATP luminescence, 16 h; series mostly up to 66 µM; further: nearly all actives have a fitted effect of over 45% in size
Text: National Center for Advancing Translational Sciences [NCATS]
Division of Preclinical Innovation [DPI]
U.S. Environmental Protection Agency [EPA]
National Institutes of Environmental Health Sciences [NIEHS]
National Toxicology Program [NTP]
U.S. Food and Drug Administration [FDA]
p53, a tumor suppressor protein, is activated following cellular insult, including DNA damage and other cellular stresses. The activation of p53 regulates cell fate by inducing DNA repair, cell cycle arrest, apoptosis, or cellular senescence. The activation of p53, therefore, is a good indicator of DNA damage and other cellular stresses. The CellSensor p53RE-bla HCT-116 cell line (Invitrogen) contains a stably integrated beta-lactamase reporter gene under control of the p53 response elements. The activation of the reporter gene under culture conditions can be detected by fluorescence intensity. This cell line was used to screen the Tox21 compound library in a 1536-well plate format and to identify agonists that activate the p53 signaling pathway. The cytotoxicity of the Tox21 compound library against the p53 RE-bla HCT-116 cell line was tested in parallel by measuring the intra cellular ATP content in the same wells.
Tox21 Assay Protocol Summary:
The p53RE-bla cells were dispensed at 4,000 cells/5 ul/well in 1536-well black wall/clear bottom plates using a Multidrop dispenser. After the assay plates were incubated at a 37 C/5% CO2 incubator for 5 hours, 23 nL of compounds dissolved in DMSO, positive controls or DMSO only was transferred to the assay plate by a pin tool. The plates were incubated at 37 C for 16 hours. After 1 uL of LiveBLAzerTM B/G FRET substrate was added using a Flying Reagent Dispenser, the plates were incubated at room temperature for 2 hours, and fluorescence intensity was measured by an Envision plate reader. For cell viability readout that measures cytotoxicity, 4 ul/well of CellTiter-Glo reagent was added into the assay plates using a Flying Reagent Dispenser. After 30 min incubation at room temperature, the luminescence intensity in the plates was measured using a ViewLux plate reader.
Potency means the concentration at half of the fitted maximal effect.

Structure (SMILES)	Potency
OCC(F)(F)F	inactive
CC(=O)c1cccnc1	inactive
CC(C)c1ccc2sc3ccccc3c(=O)c2c1	inactive
C=COCC1CCC(CO)CC1 (stereo not given)	inactive
CN1C[C@H](C(=O)N[C@]2(C)O[C@@]3(O)[C@@H]4CCCN4C(=O)[C@H](Cc4ccccc4)N3C2=O)C[C@@H]2c3cccc4[nH]cc(c34)C[C@H]21	inactive
CCN(CC)CCc1nc(-c2ccccc2)no1	inactive
CCOC(=O)C(Br)c1ccccc1 (stereo not given)	inactive
O=C1OC(=O)C2CCCCC12 (stereo not given)	inactive
COc1ccc(-n2nc(CCC(=O)N(C)O)cc2-c2ccc(Cl)cc2)cc1	inactive
C=CC(=O)OCC(CO)(COCC(COC(=O)C=C)(COC(=O)C=C)COC(=O)C=C)COC(=O)C=C	14.3 µM (active)
CCCCCCCC/C=C\CCCCCCCCN	inactive
CN1C(C)(C)CCCC1(C)C	inactive
Nc1ccc(C(=O)O)c(O)c1	inactive
CCCCOCCOC(=O)c1cccnc1	inactive
C=C1CC[C@H](O)C/C1=C\C=C1/CCC[C@]2(C)[C@@H]([C@H](C)CCCC(C)C)CC[C@@H]12	inactive
Cc1ccc(C(=O)c2ccccc2)cc1	inactive
O=C(Nc1ccccc1)c1ccccc1O	inactive
Cc1ccc(OC(=O)c2ccccc2O)cc1	inactive
O=C(OCC1(COC(=O)c2cccnc2)CCCC(COC(=O)c2cccnc2)(COC(=O)c2cccnc2)C1O)c1cccnc1	inactive
c1cc[nH]c1	inactive

Structure (SMILES)	Potency
O=C(CN1CCN(Cc2ccc3c(c2)OCO3)CC1)N1c2ccccc2Sc2ccccc21	inactive
O=C1[C@H]2CCCC[C@H]2C(=O)N1CCCCN1CCN(c2nsc3ccccc23)CC1	inactive
Cc1cc(C(=O)O)ccc1[N+](=O)[O-]	inactive
OC[C@H](Cc1cccc(O)c1)[C@H](CO)Cc1cccc(O)c1	inactive
CCOC(=O)COc1ccc(C)cc1	inactive
Nc1ncnc(Nc2ccccc2)n1	inactive
O=C(O)c1ccncc1	inactive
Oc1c(I)cc(I)c2cccnc12	inactive
Cc1c(Cn2ccnc2)c2ccccc2n1CCC(=O)O	inactive
CC(C)(C)c1cc(CCC(=O)OCCSCCOC(=O)CCc2cc(C(C)(C)C)c(O)c(C(C)(C)C)c2)cc(C(C)(C)C)c1O	inactive
CCN(CC)CCOc1ccc(C(O)(Cc2ccc(Cl)cc2)c2ccc(C)cc2)cc1 (stereo not given)	19.9 µM (active)
O=S1(=O)CC(Cl)(Cl)C(Cl)(Cl)C1	16.2 µM (active)
O=NN(CCCl)C(=O)NC1CCCCC1	inactive
OC1CCC(C2CCCCC2)CC1 (stereo not given)	inactive
NS(=O)(=O)c1cc2c(cc1C(F)(F)F)NCNS2(=O)=O	inactive
COc1ccc(S(=O)(=O)N2c3ccc(Cl)cc3[C@@](O)(c3ccccc3Cl)[C@H]2C(=O)N2CCC[C@@H]2C(N)=O)cc1OC	inactive
CCOC(=O)C(C)O (stereo not given)	inactive
CCN1CCCC1CNC(=O)c1cc(S(=O)(=O)CC)c(N)cc1OC (stereo not given)	inactive
C=C(C)CCCC(C)CCO (stereo not given)	inactive
COc1ccc(C(=O)c2ccc(OC)cc2O)c(O)c1	inactive
